Our source for the Inhibition values is ChEMBL document CHEMBL1157539, “Thousands of chemical starting points for antimalarial lead identification” (Nature, 2010).

One may read the Inhibition as the relative decrease from the control value, in per cent.

Holding throughout (assay type): functional
Test [1] has as its system Plasmodium falciparum. Put plainly: GSK_TCMDC: Inhibition of Plasmodium falciparum 3D7 in whole red blood cells, using parasite LDH activity as an index of growth. Test compounds present at 2uM.
Test [2] deals with Plasmodium falciparum. The test is described as follows: GSK_TCMDC: Inhibition of Plasmodium falciparum Dd2 in whole red blood cells, using parasite LDH activity as an index of growth. Test compounds present at 2uM.
The test system of a further test is HepG2. The test is described as follows: GSK_TCMDC: Percent inhibition of human HepG2 cell line. Test compounds present at 10uM.

For the compound `O=[N+]([O-])c1ccc2ncnc(Nc3ccc(F)c(Cl)c3)c2c1`, the values for the Inhibition with Plasmodium falciparum [1], in the test with Plasmodium falciparum [2] and in the test on HepG2 were 100%, 65% and 0%, respectively.
`CCN(CC)CCN(Cc1ccc(-c2ccc(C(F)(F)F)cc2)cc1)C(=O)Cn1c(SCc2ccc(F)cc2)nc(=O)c2ccccc21.O=C(O)C(O)C(O)C(=O)O`: the results for the Inhibition in the test on Plasmodium falciparum [1], with Plasmodium falciparum [2] and with HepG2 were 98%, 48% and 47%, respectively.
Consider `CN1CCCc2ccc(NC(=O)c3cc(-c4ccc(Cl)cc4)cs3)cc2C1.O=C(O)C(F)(F)F`, for which the Inhibition in the test on Plasmodium falciparum [1] is on record as 94%; in the test with Plasmodium falciparum [2], 40%; with HepG2, 35%.
For `CNS(=O)(=O)c1ccc(NC(=O)c2cc(-c3cccnc3)nc3ccc(Br)cc23)cc1`, in that order: 100%, 55% and 9%.
